Shown is part of a subset that was picked to be rich in hits.
DAT uptake mod: changed human dopamine transporter uptake under cocaine IC80; B-score at 10 µM; actives 1.3% (n = 110,000); Q01959; LLC-PK1 hDAT cells, [14C]-dopamine uptake with cocaine IC80; actives deviate in either direction; AID 449768;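 active = Z score or B-score, a plate-position-corrected score, falls beyond the plate's 99.7% confidence bounds, in either direction; inactive = both scores lie inside the 99.7% bounds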;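 also: scored against the spread of the other compound wells on the same plate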
ROCK2 inh: ROCK2 (human) kinase inhibition. O75116. purified ROCK2, Kinase-Glo ATP depletion luminescence. inhibition, % at 6 µM. actives 0.35% (n = 60,000). AID 604;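 active = inhibition above the screen-wide mean inhibition plus 3 SD, cut at about 18% in these data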;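 also: plate controls were DMSO wells for no effect and Y-27632 control wells after no-enzyme background subtraction for full effect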
D1 allo mod: allosterically modulates the human D1 dopamine receptor | HEK293 D1, CRE-luciferase, dopamine EC30 potentiation; actives deviate in either direction | B-score at 10 µM | actives 5.9% (n = 58,000);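 active = luminescence count or its row- and column-corrected plate score outside the 99.7% band of the plate's sample wells, on either side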
Target sequence (P21728 whole entry, looked up): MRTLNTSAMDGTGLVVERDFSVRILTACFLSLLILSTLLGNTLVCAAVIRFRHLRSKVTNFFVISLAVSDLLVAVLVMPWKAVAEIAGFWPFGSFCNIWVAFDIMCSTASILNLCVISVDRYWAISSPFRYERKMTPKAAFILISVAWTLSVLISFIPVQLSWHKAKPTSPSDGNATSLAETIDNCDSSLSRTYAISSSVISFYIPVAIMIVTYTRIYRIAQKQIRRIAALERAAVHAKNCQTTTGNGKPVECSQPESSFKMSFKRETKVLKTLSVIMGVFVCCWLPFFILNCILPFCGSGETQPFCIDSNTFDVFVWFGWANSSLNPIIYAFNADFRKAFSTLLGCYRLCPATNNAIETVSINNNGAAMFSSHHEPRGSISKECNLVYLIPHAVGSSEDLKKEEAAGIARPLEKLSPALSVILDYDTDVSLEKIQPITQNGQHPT
PKA kinase inh: inhibitors of human protein kinase A | PKA Kemptide phosphorylation, Kinase-Glo ATP luminescence | actives 0.1% (n = 65,000) | inhibition, % at 6 µM;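 active = inhibition above the screen-wide mean inhibition plus 3 SD, cut at about 21% in these data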
* hit, by the source's call; / = not tested or not shown.

SMILES	DAT uptake mod	ROCK2 inh	D1 allo mod	PKA kinase inh
CC(C)c1ccc(NC(=O)C(c2ccccc2)N(C)C(=O)CCc2c[nH]c3ccccc23)cc1 (stereo not given)	0.83	/	/	/
CCOCC(=O)Nc1ccccc1C(=O)OCC	0.64	8	2.9	11
CN(C(=O)c1ccc2c(c1)OCO2)C1(C(=O)NC2CCCC2)CCCCC1	-1.1	/	-0.51	4
O=C(O)c1ccc2c(c1)[C@@H]1C=CC[C@@H]1[C@H](c1ccccn1)N2	-0.46	3	-3.8*	9
O=C(O)C1=CCNCC1	-0.59	/	/	/
O=S1(=O)C=C(Sc2nc3cc(Cl)ccc3o2)c2ccccc21	-1	2	-2.3*	3
Cc1ccc(S(=O)(=O)N2CCOCC2)cc1C(=O)Nc1ccccn1	0.22	0	-0.092	2
COc1ccc(C2C(C(N)=O)=C(C)Nc3nc(-c4ccccc4OC)nn32)cc1OC (stereo not given)	-0.073	2	-1.4	10
Cc1ccc(SCc2nc(-c3ccncc3)no2)cc1	0.87	24*	/	21*
CCOC(=O)Cc1csc(NC(=O)c2ccc(Br)s2)n1	2.7*	3	-0.07	0
O=C(NCCc1csc(-c2ccc(C(F)(F)F)cc2)n1)c1cccs1	2.1*	/	/	/
CCOC(=O)c1cc2occc2n1CC(=O)N1CCCc2ccccc21	-1	2	4.2*	6
CCC(=O)NC(C)C(c1cccs1)N1CCN(c2ccccc2)CC1 (stereo not given)	-2.5	-8	0.8	0
CC1(CC(=O)N/N=C/c2ccc(OCc3ccc(Cl)cc3Cl)cc2)OCCCO1	3.4*	/	/	/
O=C(COc1ncnc2ccc(Br)cc12)NCc1ccc2c(c1)OCO2	-8.9*	/	/	/
Cc1csc(NC(C)c2nc3cc(C(F)(F)F)ccc3n2CCCO)n1 (stereo not given)	-2.7*	/	/	/
CS(=O)(=O)N1c2ccccc2[C@]2([C@@]34C[C@H]5C(=O)N[C@@H](Cc6ccccc6)C(=O)N5[C@@H]3N(S(C)(=O)=O)c3ccccc34)C[C@H]3C(=O)N[C@@H](Cc4ccccc4)C(=O)N3[C@H]12	0.087	/	/	/
COc1cc(NC(=O)c2cc3c(C)nc4ccccc4c3o2)cc(OC)c1OC	0.31	1	-4.6*	7
C=CCn1c(SCC(=O)Nc2c(C)n(C)n(-c3ccccc3)c2=O)nc2sc(C)c(-c3ccccc3)c2c1=O	0.38	/	/	/
COCCn1c(C)cc(C(=O)CSc2nnc(C)s2)c1C	-0.74	2	-7.8*	7
O=C(CSc1nnc(Cn2c(=O)sc3ccccc32)n1-c1ccccc1)Nc1nccs1	-0.64	1	0.71	2
Cc1cc(C)cc(OCC(=O)Nc2cccc(-c3nnc(-c4ccco4)o3)c2)c1	0.13	3	-3.4*	0
CCOC(=O)N1CCC(N2CCN(S(=O)(=O)c3ccc4ccccc4c3)CC2)CC1	-0.35	/	/	/
COc1ccc(CN2CCc3ccccc3C2)c(OC)c1OC	-1.1	/	/	/
CCOc1ccc(-c2nc(CSc3nnc(C)s3)cs2)cc1OC	1.8	/	/	/
SMILES	DAT uptake mod	ROCK2 inh	D1 allo mod	PKA kinase inh
Cc1csc(NC(=O)c2cc3c(s2)CCC3)n1	1.9	/	-5.6*	-3
CN(C)c1nc(Oc2ccc(=O)n(-c3ccccc3)n2)nc(N2CCOCC2)n1	0.0014	9	5.6*	6
CCn1c(O)c(/C=N/N=C/c2ccccc2)c2ccc(C3=NNC(=O)CC3)cc21	2.4	/	/	/
CCOC(=O)CNc1c(-c2ccccc2)nc2ccc(Cl)cn12	-0.023	/	/	/
Cc1cc(-c2cc(-c3ccccc3)on2)nc(NCC2CC2)n1	-0.032	/	/	/
COc1ccccc1OCC(O)Cn1c(=N)n(CCN2CCCCC2)c2ccccc21 (stereo not given)	0.00071	/	-2.5*	0
COC(=O)C1=C[C@@H](C(=O)OC)[C@@H]2C3=C(C(=O)[C@@]2(C)NC(=O)c2ccccc2)[C@H](C)n2c(=O)n(C)c(=O)n2[C@@H]3C1	-0.054	/	/	/
Cn1c(=O)c2c(nc(SCC(=O)Nc3ccc(N4CCOCC4)c(Cl)c3)n2C)n(C)c1=O	/	0	0.037	0
C=CCn1c(CSCc2ccc(C)cc2)nnc1SCC(=O)NCc1ccccc1	2.1*	/	/	/
c1cc(CNc2ccc3c(c2)OCO3)ccn1	0.21	6	0.38	13
CCCc1nc(SCC(N)=O)[nH]c(=O)c1CC	-1.4	/	-2.8*	2
O=C(CN1CCC(n2nnc3ccccc32)CC1)Nc1ccc2c(c1)CCC2	3.1*	4	/	11
COc1ccc2c(Cl)c(C(=O)NN)sc2c1	0.86	/	/	/
CCn1cc(C(=O)N2CCN(c3ccccn3)CC2)c2cc(OC)c(OC)cc2c1=O	-8.7*	/	0.39	6
O=C(NCc1ccc2c(c1)OCO2)c1ccc(-c2ccc(Cl)cc2)o1	2.4*	1	0.59	-2
Cc1cc2n(n1)C(c1ccc(N(C)C)cc1)Nc1ccccc1-2 (stereo not given)	-0.57	2	1.1	10
COc1cc(C2C3C(=O)N(c4ccccc4)C(=O)C3ON2c2ccccc2)cc(OC)c1OC (stereo not given)	0.43	6	0.53	14
CCC(C)(C)n1nnnc1C(c1ccc(C)cc1)N1CCN(Cc2ccc3c(c2)OCO3)CC1 (stereo not given)	1.8	/	/	/
O=C(c1ccc2c(=O)n3c(nc2c1)CCCCC3)N1CCN(C(c2ccccc2)c2ccccc2)CC1	-4.1*	/	/	/
Cc1nn(-c2ccccc2)c2sc(C(=O)OCN3C(=O)c4ccccc4C3=O)cc12	-0.017	10	5.3*	10
CC1=C(CC(=O)O)c2cc(F)ccc2/C1=C\c1ccc(S(C)=O)cc1 (stereo not given)	0.9	/	/	/
C=CCc1ccccc1OCC(O)CN1CCN(c2ccc(OC)cc2)CC1 (stereo not given)	-1.1	4	-2.6*	-3
O=S(=O)(c1ccc(Oc2ccc(S(=O)(=O)N3CCOCC3)cc2)cc1)N1CCOCC1	0.33	5	-1.2	4
Cc1oc(-c2ccc(Cl)cc2)nc1CN1CCC(C(=O)NCc2ccco2)CC1	0.13	4	-3.2*	9
Fc1cccc(-c2cc3nc4c(c(N5CCC6(CC5)OCCO6)n3n2)CCCC4)c1	1.6	/	1.1	-8
SMILES	DAT uptake mod	ROCK2 inh	D1 allo mod	PKA kinase inh
COCCN(CCOC)S(=O)(=O)c1ccc(C(=O)Nc2nc(-c3ccncc3)cs2)cc1	0.12	19*	0.26	12
CC[C@@H]1CC=C[C@H]2[C@H]1C(=O)N(Cc1ccccc1)[C@H]2c1cc(C)ccc1F	0.066	/	/	/
C#CCNC(=O)C1=C[C@@H](C)[C@H](CCCO)[C@@H](OCC)O1	0.6	/	/	/
CN(c1ccc(C(=O)N2CCN(Cc3ccc4c(c3)OCO4)CC2)cc1)S(=O)(=O)c1ccccc1	3.5*	/	/	/
CCCc1cc(=O)[nH]c(Nc2ccc(O)cc2)n1	-0.046	/	/	/
CC(=O)Nc1ccc(OCC(O)CN2CCN(c3ccc(Cl)cc3)CC2)cc1 (stereo not given)	0.38	/	/	/
OCC[C@H]1C[C@@H](O)[C@H](O)[C@]2(CCCCO2)O1	-0.17	/	/	/
Cc1ccc(CSc2nc3ccncc3n2CC(=O)Nc2cc(C)cc(C)c2)cc1	0.0058	/	/	/
O=C(c1cc(-c2ccccc2)nc2ccccc12)N1N=C(C(F)F)CC1(O)C(F)F (stereo not given)	2.9*	/	/	/
CCOC(=O)C1CCCN(C(=S)Nc2ccc(C)cc2C)C1 (stereo not given)	0.76	/	/	/
CC(NC(=O)CCC1COc2ccccc2O1)c1ccccc1 (stereo not given)	-0.12	/	/	/
O=[N+]([O-])c1cc(C(F)(F)F)ccc1NCCNC(=S)Nc1ccc(Cl)cc1	-0.14	/	/	/
CCOCCn1c(SCCc2ccccc2)nc2c1c(=O)[nH]c(=O)n2C	-0.0081	2	0.51	7
COc1ccccc1NC(NC(=O)c1ccco1)C(=O)c1ccccc1 (stereo not given)	35*	9	/	7
